# High-throughput results: PubChem, several laboratories
# A selection: hits, their analogues and other compounds. The true share with any hit is near 5.7%.
# Cdc25B inh = human M-phase inducer phosphatase 2 inhibition. P30305. 65,000 compounds, 0.1% hits. inhibition, %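 (compounds tested at 10 µM final in the well)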. recombinant Cdc25B, OMFP fluorescence Ex485/Em525; in the data active = inhibition above about 50%
# Fluor 339 460 = intrinsic fluorescence of library compounds, ex339/em460 – biochemical, MLSMR library, data from DPM-DC assay, artefact control, profiling panel; AID 709; fluorescence fold increase at 10 µM; 65,000 compounds, 5.5% hits; compound autofluorescence, ex339/em460 nm, NADH buffer; hits give high values; 1 = no-compound wells, NADH background;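 active = at 10 µM, mean starting fluorescence two-fold or more over control wells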;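 also: signal is the first read of a kinetic run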
# Hsp90 inh = displaces geldanamycin probe from tumor Hsp90. inhibition, % at 30 µM. AID 429. NCI-N417 lysate Hsp90, Cy3B-geldanamycin FP displacement. 64,000 compounds, 0.35% hits;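 active = inhibition above 50%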;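 also: 0% = tracer plus lysate wells and 100% = tracer alone without lysate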
# DUSP1 inh = human dual specificity phosphatase 1 inhibition; inhibition, %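 (compounds tested at a single concentration somewhere between 10 and 100 µM)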; P28562; recombinant MKP-1, OMFP hydrolysis fluorescence; AID 374; 65,000 compounds, 0.15% hits;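 active = inhibition above about 50%, limit read from the data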;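 also: 0% = DMSO max control wells and 100% = wells with enzyme stopped by NaOH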
# Target sequence (P28562 whole entry, looked up): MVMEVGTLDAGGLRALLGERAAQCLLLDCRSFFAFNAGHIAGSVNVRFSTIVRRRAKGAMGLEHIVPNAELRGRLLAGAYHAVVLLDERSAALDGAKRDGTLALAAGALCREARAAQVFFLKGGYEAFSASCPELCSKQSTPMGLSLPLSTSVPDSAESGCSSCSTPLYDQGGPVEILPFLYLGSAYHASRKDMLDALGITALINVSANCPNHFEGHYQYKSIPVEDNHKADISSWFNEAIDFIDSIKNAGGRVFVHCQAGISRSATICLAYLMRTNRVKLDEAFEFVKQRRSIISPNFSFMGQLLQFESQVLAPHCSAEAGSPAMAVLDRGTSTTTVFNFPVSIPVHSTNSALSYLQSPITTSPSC
# NADH enzymes = blocks coupling enzymes of NAD/NADH assays; coupled PK/LDH NADH assays, four targets; IC50, µM (highest dose often 10 µM), without a hit: at the top dose inhibition; 65,000 compounds, 0.02% hits;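 active = single-dose screening hits from any of four coupled enzyme assays that gave an IC50 when retested across doses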;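 also: the DPM-DC format reads NADH fluorescence rather than 340 nm absorbance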
# Abs 340nm = absorbance at 340 nm; 65,000 tested, under 10 active; fold change at 10 µM; compound absorbance at 340 nm, fold over control;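 active = at 10 µM dose, initial 340 nm absorbance at least 2 fold that of control wells; inactive = change under 2 fold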;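 also: initial absorbance extrapolated from kinetic A340 decline of NADH oxidation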
# An asterisk follows results filed as active; . = not tested or not shown.
SMILES,Cdc25B inh,Fluor 339 460,Hsp90 inh,DUSP1 inh,NADH enzymes,Abs 340nm
CC1CN(C(=O)c2cnn3c(C(F)F)cc(-c4ccccc4)nc23)CC(C)O1 (configuration not stated),-8.6,1.79,0.3,11.4,5.0%,1.09
S=c1[nH]nc(CSc2nc3ccccc3s2)o1,1.8,1.03,-0.8,15.0,9.0%,1.04
c1cc2c3c(cccc3c1)NC1(CCCCCC1)N2,5.5,3.76*,25.3,20.1,9.0%,1.07
O=C1NC(=O)c2cc(NC(=O)C3CCCCC3)ccc21,3.8,3.62*,3.0,-29.8,4.0%,1.08
Cc1ccc(-n2c(=O)[nH]c3c(C(N)=O)nc(-c4ccc(C)o4)nc32)cc1,2.0,2.36*,-1.7,42.5,8.0%,1.03
COC(=O)c1c(NC(=O)c2ccco2)sc(C)c1C,3.8,2.09*,-2.8,-10.7,1.0%,1.11
Cn1c(C(=O)NCCCN2CCCC2=O)cc2c(=O)n(C)c3ccccc3c21,-7.0,1.5,-3.0,4.7,16.0%,1.04
Cc1ccccc1Cc1c(C)nc2nc(SCC(=O)NCc3ccco3)nn2c1C,-13.5,1.1,.,26.5,7.0%,1.02
CC(=O)N1CCC2(CC1)CC(=O)c1cc(OCC(=O)NCc3ccc(C)cc3)ccc1O2,-14.5,3.48*,-0.2,16.7,3.0%,1.02
COc1ccccc1NC(=O)c1oc2ccccc2c1NC(=O)c1ccco1,-0.9,5.01*,4.0,-14.6,9.0%,1.04
COCCCn1c(=NC(=O)c2ccc3c(c2)OCO3)c(C#N)cc2c(=O)n3cccc(C)c3nc21,-2.1,1.31,-5.0,3.4,4.0%,1.08
c1ccc2c(-c3nc(C4CCCCC4)no3)cc(-c3ccncc3)nc2c1,-26.7,1.08,0.0,24.7,3.0%,0.97
c1c2c(cc3sc(N4CCCCC4)nc13)OCO2,7.9,1.12,-0.3,4.6,8.0%,1.01
CCC(CCC(=O)Nc1ccn(-c2ccccc2)n1)C(=O)O (configuration not stated),2.7,1.03,-0.7,-13.5,4.0%,1.01
CCOC(=O)c1[nH]c2ccc(Br)cc2c1NC(=O)CCN1CCCCC1,-3.1,1.2,-4.3,22.7,3.0%,1.07
Cc1ccc(-c2csc3ncnc(Sc4nnc(CN5CCCCCC5=O)o4)c23)cc1,-14.6,1.13,-3.4,32.0,9.0%,1
Nc1nnc(-c2ccncc2)s1,5.3,3.88*,-0.7,19.0,11.0%,1.04
Cc1nn(-c2ccccc2)c2sc(C(=O)OCn3nnc4ccccc4c3=O)cc12,-3.3,1.13,-8.0,9.4,1.0%,1.04
COCCNC(=O)c1cnn2c(C(F)(F)F)cc(-c3ccc4c(c3)OCO4)nc12,-7.3,2.52*,0.8,42.8,24.0%,1.04
CCN(C)c1ccc(/C=N\n2nnnc2N)cc1,-7.7,2.5*,-2.3,-11.4,15.0%,1.08
Cc1ccc(Cn2c(=O)n(Cc3ccco3)c(=O)c3ccccc32)cc1,-7.7,1.1,-2.7,6.1,2.0%,1.02
COc1cccc(Cn2c(N)c(C#N)c3nc4ccccc4nc32)c1OC,5.0,3.43*,-4.6,20.0,6.0%,1.01
COc1ccccc1-c1nc(C#N)c(N2CCN(c3cccc(Cl)c3)CC2)o1,-16.8,3.52*,-0.6,-9.1,18.0%,0.91
C=CCNc1ncnc2c1[nH]c1ccc(C)cc12,4.2,3.99*,-0.7,-44.4,5.0%,1.02
COc1ccccc1NC(=O)c1sc2nc(-c3ccco3)ccc2c1N,17.3,3.83*,-7.1,32.7,7.0%,1.15
SMILES,Cdc25B inh,Fluor 339 460,Hsp90 inh,DUSP1 inh,NADH enzymes,Abs 340nm
Cc1ccc2cc3cc(C(=O)NCc4ccc5c(c4)OCO5)oc3nc2c1,15.3,5.15*,-2.3,13.3,2.0%,1.05
CSc1nc2[nH]c3c(c2c2nnnn12)CCCC3,-42.0,2.26*,-7.2,-22.8,4.0%,1.11
CCOC(=O)c1ccc2nc3c(cc2c1)CCS3,-5.5,1.52,-2.4,3.3,9.0%,1.09
COc1cccc2cc(-c3nc(-c4cccs4)cs3)c(=O)oc12,2.9,4.58*,-3.6,12.1,11.0%,1.04
Cc1csc2ncc(C(=O)NCc3ccco3)c(=O)n12,-9.0,3.76*,-0.7,1.6,14.0%,1.09
CCn1c(NC(=O)c2cccs2)c(-c2cccs2)c(=O)c2ccccc21,-7.2,1.07,-2.1,-22.3,8.0%,1.07
Cc1ccccc1N(C)S(=O)(=O)c1ccc2[nH]cc(C(=O)NCC3CCCO3)c(=O)c2c1 (configuration not stated),-2.0,2.15*,-1.9,29.4,16.0%,1.01
O=Nc1ccc2oc(=O)ccc2c1,.,.,1.6,.,.,.
COc1ccc(-n2c(C)cc(C(=O)CSc3nnc(-c4ccoc4C)n3C)c2C)cc1,-31.4,1.01,0.2,4.3,6.0%,1.02
Cc1ccc2nc(-c3ccccn3)cc(C(=O)NC3CCN(C)CC3)c2c1,-1.0,2.95*,-14.0,-6.2,7.0%,1.09
CCn1c(=O)cc(SCC(=O)Nc2ccccc2N2CCN(C)CC2)c2ccccc21,-19.7,1.16,-2.4,6.2,5.0%,1.04
COc1ccccc1NC(=O)N(Cc1cc2cc(OC)c(OC)cc2[nH]c1=O)CC1CCCO1 (configuration not stated),-5.8,2.71*,-3.6,30.4,11.0%,1.14
CC(C)OC(=O)c1c2nc3ccccc3nc2n2c1[nH]c(=O)c1ccccc12,3.6,2.28*,14.1,-1.4,3.0%,1.01
O=C(NCc1ccco1)c1cnc2n(c1=O)CCS2,-16.0,1.01,1.5,4.8,3.0%,1.01
COC(=O)c1cc(OC)c(OC)c(OC)c1N,-3.3,2.3*,2.4,8.6,7.0%,1.06
Cc1c(OCc2ccc(C(=O)O)o2)ccc2c3c(c(=O)oc12)CCC3,-6.4,2.15*,-3.0,14.2,2.0%,1.13
CCCc1cc(=O)oc2c(CN3CCN(C)CC3)c(O)c(Cl)cc12,10.2,2.31*,0.0,-16.3,6.0%,1.09
COc1ccc(-c2nnnn2CCc2ccccc2)cc1,-6.5,1.1,-2.1,2.3,4.0%,1
COc1ccccc1N1CCN(S(=O)(=O)c2ccc(Cl)s2)CC1,-7.7,1.11,-1.8,-9.8,3.0%,1.07
O=c1c2[nH]c3ccccc3c2ncn1CCN1CCCCC1,-2.4,2.08*,-6.8,-11.6,11.0%,1.03
CCOC(=O)C1CCN(C(=O)c2sc3nc(-c4ccc(F)cc4)cn3c2C)CC1,-7.6,1.11,0.2,29.3,2.0%,1.33
C=CCc1c(C)c(C#N)c2nc3ccccc3n2c1N1CCN(C)CC1,21.7,1.13,-3.8,-33.7,7.0%,1.04
Cc1ccc(O)c(N=Nc2ccccc2)n1,.,.,25.4,.,.,.
CCN1CCN(CCCNC(=O)c2cn(CCOC)c(=O)c3c2c2ccccc2n3C)CC1,-17.6,2.98*,-2.1,0.5,4.0%,1.02
COC(=O)c1ccc(COc2nc(C)cc(C)c2C#N)o1,-6.1,1.11,-17.7,9.2,1.0%,1.01
